In the library only some 8% were active in any assay of this set; here they are far more common.
Gal4-VP16 FLuc: inhibits Gal4-VP16 luciferase reporter, ROR gamma counter-screen | Drosophila S2 Gal4-VP16 UAS-luciferase, luminescence, 20 h | Potency, µM (doses to about 53.6 µM), for inactives: top-dose activity, negative = inhibition, hits mostly inhibitors | hit rate 3.5% among 310,000;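 note: Gal4-VP16 expression switched on by copper sulfate through the metallothionein promoter; potency is the fitted concentration of half-maximal effect; nearly all actives have a fitted effect of over 50% in size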
Coupling enz: counter-screen for Giardia aldolase inhibitors: coupling enzyme system. coupling enzyme system counterscreen, AmpLite Red fluorescence. activity change, negative = inhibition, % at 58.2 µM, hits read low. hit rate 0.67% among 290,000. AID 2472; in the data active = activity change below about -30%
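Activity here indicates interference with the coupling reaction, not aldolase inhibition. Compounds at 57.5 uM final met coupling enzymes for 10 min at RT; substrate and AmpLite Red detection followed, with a 525/598 nm fluorescence read after 20 min.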
TSHR antag: antagonists of human thyroid stimulating hormone receptor | AID 504810 | TSHR-expressing cells, TSH-stimulated cAMP HTRF, 2 h; hits give low values | hit rate 0.2% among 330,000 | activity change, negative = inhibition, % at 11.5 µM | P16473;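 active = activity change below a set negative limit, meaning inhibition stronger than a set level, cut at about -70% in these data; inconclusive = activity change between two set negative limits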
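Cell-based HTRF cAMP assay; TSHR cells + compound, TSH EC80 (4nM final), 2 h, 37 deg C. Lysis with anti-cAMP cryptate and cAMP-d2, 30 min RT, read 665/620 nm.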
RORg inh: inhibitors of mouse ROR gamma transcriptional activity. P51450. Drosophila S2 Gal4-RORgamma UAS-luciferase reporter, 20 h. Potency, µM (series often up to 53.6 µM), for the others: top-dose activity change, negative = inhibition, actives largely listed as inhibitors. hit rate 5.4% among 310,000. AID 2551; note: potency is the fitted concentration of half-maximal effect; nearly all actives have a fitted effect of over 60% in size
Target sequence (P51450 whole entry, looked up, the tested form may be a part): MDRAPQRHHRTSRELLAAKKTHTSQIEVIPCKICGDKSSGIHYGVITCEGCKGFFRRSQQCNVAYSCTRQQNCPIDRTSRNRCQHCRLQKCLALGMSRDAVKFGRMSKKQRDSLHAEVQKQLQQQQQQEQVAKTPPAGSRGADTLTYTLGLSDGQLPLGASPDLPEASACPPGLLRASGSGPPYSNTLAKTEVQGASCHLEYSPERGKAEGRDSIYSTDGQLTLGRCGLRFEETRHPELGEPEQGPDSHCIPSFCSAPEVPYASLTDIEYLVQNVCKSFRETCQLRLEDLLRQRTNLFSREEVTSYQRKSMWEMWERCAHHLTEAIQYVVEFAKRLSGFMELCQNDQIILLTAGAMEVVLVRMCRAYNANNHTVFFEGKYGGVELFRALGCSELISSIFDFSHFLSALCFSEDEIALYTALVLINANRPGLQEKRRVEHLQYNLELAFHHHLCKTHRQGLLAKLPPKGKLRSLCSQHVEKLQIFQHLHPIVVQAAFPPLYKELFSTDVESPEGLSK
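Luciferase reporter read in Schneider cells carrying Gal4-RORγ (mouse) and UAS-Photinus luciferase; cells given compound 1 h before 700 uM copper sulfate induction, then incubated 20 h at ambient temperature.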
ELG1 DNA repair: inhibitors of ELG1-dependent DNA repair in HEK293T cells; HEK293T ELG1-luciferase reporter, luminescence, 16 h; DNA damage induced by 5-fluorouridine; Potency, µM (top dose mostly 46.1 µM), for inactives: at the top dose activity change, negative = inhibition, usual class: inhibitors; hit rate 2.3% among 330,000; AID 504467; note: potency is the fitted concentration of half-maximal effect; nearly all actives have a fitted effect of over 55% in size
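Overnight (16 hr) co-exposure of 2,000 cells/well to 5-fluorouridine and compound at 37 °C preceded detection. Luciferase was quantified via ONE-Glo luminescence; loss of signal denotes inhibition.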
* hit, by the source's call; ? = inconclusive; . = no result shown; [ ] = remark or other dose. Unless noted, calls come from the whole dose curve; as a rule, active = well fitted curve in the direction sought with a large enough effect; inconclusive = small, poorly fitted or top-dose-only effect, or another doubt; inactive = no such curve, though single readings can be large; an effect the other way counts as inactive or inconclusive. % is set by controls: 0 for no effect and ±100 for the full control effect.

SMILES | Gal4-VP16 FLuc | Coupling enz | TSHR antag | RORg inh | ELG1 DNA repair
O=C(Cn1ccc2ccccc2c1=O)NCCC(=O)Nc1cccc(Cl)c1 | -12% | 3 | -6 | 13% | -7%
COc1ccc(NS(=O)(=O)c2ccc(N3CCCC3)c(NC(=S)Nc3cccc(C)c3C)c2)cc1 | ? | 2 | 6 | -5%[10 µM] | ?
COc1ccc(CN2C(=O)Cc3c2nc(N)c2c(N)nc(N4CCCCC4)c(C#N)c32)cc1 | -11% | -8 | -11 | 8% | -13%
COc1ccc(CNCCC(c2ccc(OC(C)C)cc2)C(C)C)cc1OC (stereo not drawn) | -25% | 1 | -12 | -28% | -8%
CCCn1c(C(C)Nc2nc(-c3ccc(C)cc3)cs2)nc2cc(Cl)c(Cl)cc21 (stereo not drawn) | -8% | 0 | 9 | 11µM* | 0%
S=C(NCc1ccccc1Cl)NC1CCCC1 | 8.9µM* | 1 | -10 | 6.3µM* | -14%
C/C(CC(=O)NC(C)(C)C)=N\NC(N)=S | ? | -1 | -3 | 11µM* | 11%
COc1ccccc1C(=O)Nc1ccccc1N1CCN(C(=O)c2ccc(Cl)cc2)CC1 | -10% | . | -11 | 0% | 15µM*
N=C(N)N | 6% | -5 | . | -1% | .
Cc1c(Cl)cccc1NC(=S)NC1CCCC1 | 5.6µM* | 4 | 6 | 4.5µM* | -20%
O=C(Nc1ccc2c(c1)OCCO2)c1ccccn1 | 14µM* | 0 | -6 | 7.1µM* | ?
O=C1C=C(Nc2ccccc2C(=O)O)c2ccccc2C1=O | 2% | -49* | 0 | -42% | 26µM*
Cc1nc2c(-c3ccccc3)c[nH]n2c(=O)c1Cc1ccccc1 | -9% | -3 | 34 | 4% | ?
Cn1nc(C(=O)Nc2nc3ccccc3[nH]2)c2ccccc2c1=O | ? | 0 | -1 | ? | 18%
Cc1ccc(CC(=O)N/N=C/c2ccc(OC(=O)c3ccc([N+](=O)[O-])cc3)cc2)cc1 | 11% | -1 | -12 | -1% | -7%
O=C(Nc1ccccc1N1CCCC1)c1ccco1 | -10% | -1 | 2 | -9% | -6%
Cc1ccc(-c2nnc(NC3CCCC3)s2)cc1 | ? | -1 | 25 | 11µM* | ?
Cc1cccc(NS(=O)(=O)c2ccc(C(=O)N3CCN(c4ccccc4O)CC3)cc2)c1C | ? | . | -4 | 36% | 21µM*
CSc1ccc(Cl)c(C(=O)Nc2ccc(Cl)cn2)c1 | -8% | -10 | 9 | -8% | -14%
CN(/N=C/c1cc(Cl)cc(Cl)c1O)C(=S)NC(C)(C)C | 16µM* | 2 | -1 | ? | ?
COc1ccc(CCNC(=O)c2cc(C)oc2C)cc1 | -9% | . | 3 | 11% | 1%
Cc1nc(N2CCN(c3ccccn3)CC2)c2c(C)c(C(=O)Nc3ccc(Cl)cc3)sc2n1 | -1% | . | 7 | -3% | 8.2µM*
CCCOc1ccc(C(=O)NC(=S)NCc2cccnc2)cc1 | 13µM* | 0 | -6 | ? | -4%
C=C(C)CNC(=S)NNC(=O)CCn1c2ccc(Cl)cc2c2cc(Cl)ccc21 | 0.5µM* | -3 | -10 | 0.63µM* | -18%
COc1ccc(S(=O)(=O)N2CCN(C(=O)c3cc(-c4ccc(Br)cc4)n[nH]3)CC2)cc1OC | 13µM* | -4 | -11 | ? | 23µM*
SMILES | Gal4-VP16 FLuc | Coupling enz | TSHR antag | RORg inh | ELG1 DNA repair
C=CCNC(=S)Nc1ccc(F)cc1F | -2% | 3 | 0 | -40% | -3%
O=C(Nc1nnc(-c2ccc(F)cc2)o1)c1cc(Cl)sc1Cl | 2.5µM* | 1 | -47 | 3.2µM* | ?
CCOC(=O)c1ccc(NC(=O)CN2CCN(CCN=CC3=C(O)CC(C)(C)CC3=O)CC2)cc1 | -6% | -1 | 9 | -12% | 8%
CC(C)N1CCc2c(sc(NC(=O)c3ccc(S(=O)(=O)N4CCOCC4)cc3)c2C#N)C1 | -4% | -1 | 12 | 3% | 0%
O=C1NC(=O)c2cc(Nc3ccc(F)cc3)c(Nc3ccc(F)cc3)cc21 | ? | -5 | . | -9% | .
O=C1NCC2=C1C(c1ccccc1)Nc1ccccc1N2 (stereo not drawn) | 0% | -41* | 7 | 18% | ?
CCN(CC)CCCn1c(=S)[nH]c2cc(Cl)ccc2c1=O | -22% | -3 | 1 | 10µM* | 15%
Cc1cc(Cl)c(S(=O)(=O)N2CCSCC2)cc1OCC(=O)NC1CCCCC1 | 11% | 1 | -48 | 43% | 9.2µM*
O=C(c1ccc(N2CCN(C(=O)c3ccc(F)c(F)c3)CC2)cc1)c1cccc(F)c1 | ? | . | 17 | 1.8µM* | 3%
Cc1ccc2[nH]c3c(c2c1)CN(C(=O)CN1CCSCC1)CC3 | 6% | -7 | 5 | 17% | 8%
CN1C(=S)SC(C)(NO)C1(C)C (stereo not drawn) | ? | 5 | 2 | 16µM* | ?
COc1ccc(C)cc1S(=O)(=O)N1CCC(C(=O)NCCC2=CCCCC2)CC1 | -4% | 2 | -4 | -9% | 11%
COc1cc(/C=N/Nc2nncc3ccccc23)cc(OC)c1OC | 11µM* | 0 | -4 | ? | ?
O=C(NNc1ccc(C(F)(F)F)cc1[N+](=O)[O-])c1ccc(NS(=O)(=O)c2ccc(F)cc2)cc1 | ? | 0 | -19 | ? | 21µM*
CCOc1ccc(C(=O)NC(=S)Nc2ccccc2N2CCOCC2)cc1Br | 4.5µM* | -4 | -7 | 3.2µM* | ?
CC(C)Cn1c(-c2ccco2)n[nH]c1=S | ? | -4 | 1 | 10µM* | -4%
Cc1n[nH]c(=S)n1-c1ccc(Cl)cc1 | -9% | 1 | -4 | ? | ?
CC(C)(CCCCCCCCCCC(C)(C)CC(=O)O)CC(=O)O | -10% | 13 | . | -17% | .
NC(=S)Nc1ncc(C(F)(F)F)cc1Cl | ? | 2 | 3 | 7.1µM* | 26%
O=C(NCCc1c[nH]c2ccccc12)C(=O)NCC1OCCCN1S(=O)(=O)c1ccccc1 (stereo not drawn) | -1% | 0 | 5 | 21% | ?
O=C(CN1C(=O)c2ccccc2C1=O)N1CCN(C2c3ccccc3-c3ccccc32)CC1 | -4% | 2 | -9 | 43% | 16µM*
O=C(Nc1ccc(F)c(F)c1)C1CCN(S(=O)(=O)c2cccs2)CC1 | . | . | 13 | . | ?
COc1ccccc1/C=C1\SC(=S)N(CCC(=O)NC2=NCCS2)C1=O | -7% | 1 | 4 | 4.5µM* | -11%
